The test system of assay [1] is Vero E6 infected with SARS-CoV-2. Kind of assay: morphology score (similarity to uninfected cells); higher = more like uninfected cells. Particulars: 24 h.
Assay [2] has the same test system. Put plainly: SARS-CoV-2 infection rate relative to infected DMSO; higher = more infection, active = 60 or less. Particulars: 24 h.

In the case of `CCCCCCCCCCCCCCCCCC(=O)OC[C@@H](O)[C@H]1OC[C@H](O)[C@H]1O` [sorbitan-monostearate] (10 µM), the morphology score in assay [1] worked out at 0.0535. For the same compound, the SARS-CoV-2 infection rate in assay [2] is 97.5% (inactive).
The matching figures for `CC(=N)NCc1cccc(CN)c1` (10 µM): -0.0209 and 107% (inactive).
Take `COc1cc2c(cc1O)CC[C@@H]1[C@@H]2CC[C@]2(C)[C@@H](O)CC[C@@H]12` [2-methoxyestradiol] (0.833333 µM): the morphology score in assay [1] is 0.00558. The SARS-CoV-2 infection rate in assay [2] is 102% (inactive).
The matching figures for `CCCOc1ccc2[nH]cc(C3=CCNCC3)c2n1` (10 µM): 0.24 and 96% (inactive).
The matching figures for `CC(C)NCC(O)c1ccc([N+](=O)[O-])cc1` (stereo unspecified) [nifenalol] (10 µM): -0.141 and 118% (inactive).
The corresponding values for `COc1cc(Nc2ncc(F)c(Nc3ccc4c(n3)NC(=O)C(C)(C)O4)n2)cc(OC)c1OC` (10 µM) are 0.09 and 124% (inactive).
On to `CC(=O)OCC1=C(C(=O)O)N2C(=O)[C@@H](NC(=O)CSc3ccncc3)[C@H]2SC1` [cephapirin] (10 µM), for which the morphology score in assay [1] is -0.142. In assay [2], the SARS-CoV-2 infection rate is 93.5% (inactive).
`O=CN1CCC(C(=O)NCCN2CCC(=C3c4ccccc4C=Cc4ccccc43)CC2)CC1` (10 µM) gave a morphology score in assay [1] of 0.0149. Besides, the SARS-CoV-2 infection rate in assay [2] is 100% (inactive).
`CN(C)c1ccc(-c2nc3c(N4CCN(CC(=O)Nc5nccs5)CC4)c(Cl)cnc3[nH]2)cc1` (10 µM): the morphology score in assay [1] came out at 0.47. The SARS-CoV-2 infection rate in assay [2] was 74.5% (inactive).
The matching figures for `CNC(=O)c1cc(COc2nnc(Nc3ccc(Cl)cc3)c3ccoc23)ccn1` [telatinib] (10 µM): 0.0611 and 107% (inactive).
The corresponding values for `CCOc1ccn(-c2ccc(F)cc2)c(=O)c1C(=O)Nc1ccc(Oc2ccnc(N)c2Cl)c(F)c1` (10 µM) are 0.364 and 107% (inactive).
The matching figures for `CCS(=O)(=O)CCn1c([N+](=O)[O-])cnc1C` [tinidazole] (10 µM): 0.142 and 108% (inactive).
As to `Cc1cc2nc3c(=O)[nH]c(=O)nc-3n(C)c2cc1C=O` (10 µM), in assay [1], the morphology score was 0.102. For the same compound, in assay [2], the SARS-CoV-2 infection rate is 100% (inactive).
The corresponding values for `COc1c(O[C@@H]2O[C@H](CO)[C@@H](O)[C@H](O)[C@H]2O)cc2c(c1OC)-c1ccc(SC)c(=O)cc1[C@@H](NC(C)=O)CC2` [thiocolchicoside] (10 µM) are -0.00288 and 114% (inactive).
The matching figures for `CCOc1nc2cccc(C(=O)OC(C)OC(=O)OC3CCCCC3)c2n1Cc1ccc(-c2ccccc2-c2nn[nH]n2)cc1` (stereo unspecified) [candesartan-cilexetil] (10 µM): 0.13 and 92.5% (inactive).
The matching figures for `Oc1cc(O)cc(/C=C/c2ccc(O)c(O)c2)c1` [piceatannol] (10 µM): -0.206 and 112% (inactive).
In turn, `O=C(CCCN1CCC(O)(c2ccc(Br)cc2)CC1)c1ccc(F)cc1` [bromperidol] (10 µM) showed a morphology score in assay [1] of -0.0835. In addition, the SARS-CoV-2 infection rate in assay [2] was 106% (inactive).
The matching figures for `CC(=O)NS(=O)(=O)c1ccc(NC(=O)c2ccccc2C(=O)O)cc1` [phthalylsulfacetamide] (10 µM): 0.21 and 99.5% (inactive).
The matching figures for `CC[N+](CC)(CC)CCOc1ccc(/C=C/c2ccccc2)cc1` (10 µM): -0.141 and 105% (inactive).
The matching figures for `O=c1c(-n2ccnn2)c[nH]n1-c1cc(N2CCOCC2)ncn1` [molidustat] (10 µM): 0.0599 and 98.5% (inactive).
In assay [1], `Cc1cccc(C)c1OCC(=O)N[C@@H](Cc1ccccc1)[C@@H](O)C[C@H](Cc1ccccc1)NC(=O)[C@H](C(C)C)N1CCCNC1=O` [lopinavir] (10 µM) gave a morphology score of 0.184. In addition, in assay [2], the SARS-CoV-2 infection rate was 105% (inactive).
The matching figures for `COc1cc(N2CCC(O)CC2)ccc1Nc1cc(Nc2ccccc2S(=O)(=O)C(C)C)c2cc[nH]c2n1` (0.833333 µM): -0.0202 and 106% (inactive).
The matching figures for `O=C1NC(=O)c2cc(Nc3ccccc3)c(Nc3ccccc3)cc21` (10 µM): 0.39 and 72% (inactive).
The matching figures for `CCOCc1cc(OC)c(-c2ccc(C[C@H](NC(=O)c3c(F)cccc3F)C(=O)O)cc2)c(OC)c1` [firategrast] (10 µM): -0.05 and 105% (inactive).
Consider `O=C(/C=C/c1ccc(CN(CCO)CCc2c[nH]c3ccccc23)cc1)NO` [dacinostat] (0.833333 µM), for which the morphology score in assay [1] came out at 0.00104. Moreover, in assay [2], the SARS-CoV-2 infection rate was 104% (inactive).
The corresponding values for `CCCCN1CCCC1CNC(=O)c1cc(C#N)c2ccccc2c1OC` (stereo unspecified) [nafadotride] (10 µM) are 0.327 and 89% (inactive).
The corresponding values for `COc1cc(NC(=O)c2ccccn2)ccc1Cl` (10 µM) are 0.133 and 96.5% (inactive).
`C=CC(=O)Nc1cccc(Nc2nc(Nc3ccc(Oc4ccnc(C(=O)NC)c4)cc3)ncc2F)c1` (0.833333 µM) gave a morphology score in assay [1] of 0.147. The SARS-CoV-2 infection rate in assay [2] is 110% (inactive).
